Reference: PubChem BioAssay AID738 (SRMLSC, 2007)
In all, about 98,000 compounds went through this assay and about 4,900 (5%) were called active. The sample holds actives, similar compounds and a random draw of the others, so the mix is not that of the screen. No stated cut-off is given here; in the data, active means inhibition above about 30%; inactive means the rest.

assay: yeast control strain growth suppression – counter-screen for post-Golgi transport modulator project, primary screen (AID 738); settings: efflux-deficient yeast background strain, growth absorbance A615, 16 h; at 10 µM; hits give high values

SMILES	inhibition
CCOc1ccc(N=C2NC(=O)S/C2=C\c2ccc(O)cc2)cc1	41.5% (active)
O=C(CC(O)(C(F)(F)F)C(F)(F)F)Nc1ccc(Cl)c(Cl)c1	96.9% (active)
Cc1[nH]c(=O)c(C(=O)/C=C/c2ccccc2)c2c1CCCC2	24.5% (inactive)
CCOC(=O)Nc1ccc(NC(=O)OCC)cc1	3.65% (inactive)
CC(C)c1ccc(NS(=O)(=O)c2cn(C)c(=O)n(C)c2=O)cc1	94.4% (active)
C/C=C/C(=O)OCC(=O)Nc1ccc(F)cc1Cl	3.31% (inactive)
Cc1ccc(-c2noc(CSc3nnc(-c4cccs4)n3C)n2)cc1	5.22% (inactive)
Cc1n[nH]c(=O)n1-c1ccc(Oc2ccccc2)cc1	20.1% (inactive)
Cc1cccc(C)c1NC(=O)CCS(=O)(=O)c1cccc2nsnc12	9.17% (inactive)
CNS(=O)(=O)c1cnccc1N1CCN(c2cccc(C)c2)CC1	1.59% (inactive)
CC(=O)c1ccc(Cc2ncc(C(F)(F)F)cc2Cl)s1	5.66% (inactive)
CC(CC(=O)Nc1cc(C(F)(F)F)ccc1Cl)c1ccccc1 (stereo not given)	16% (inactive)
FC(F)(F)c1cccc(NC(=S)Nc2cccc(Cl)c2)c1	35.1% (active)
COc1ccc2nc(N3CCCC(O)C3)c(C#N)cc2c1 (stereo not given)	6.9% (inactive)
O=C(/C=C/c1ccco1)Nc1cccc(-c2nc3ccccc3[nH]2)c1	14.9% (inactive)
CCOc1ccc2nc(N3CCCN(C(=O)Nc4ccccc4C)CC3)c(C#N)cc2c1	56.8% (active)
O=C(CSc1nnc(Cc2ccccc2)n1-c1ccccc1)N1CCOCC1	-1.82% (inactive)
CC(C)C(=O)OCC(=O)Nc1ccc2c(c1)CCC2	3.52% (inactive)
N#CC1=C(N)N(c2ccc(F)cc2)C(=O)C1	1.63% (inactive)
O=C(CNC(=O)c1ccc(Cl)cc1Cl)NCC(=O)Nc1ccccc1N1CCOCC1	1.21% (inactive)
COc1cccc(-c2cc(C(=O)N/N=C/c3ccc(OC)c(COC(C)=O)c3)c3ccccc3n2)c1	-0.83% (inactive)
CCOc1c2ccc(C(=O)NCc3ccc4c(c3)OCO4)cc2nn1C	24.1% (inactive)
COc1ccc(C(c2nnnn2C2CCCCC2)N2CCN(c3ccccc3F)CC2)cc1 (stereo not given)	50.5% (active)
Cn1cc(S(=O)(=O)N2CCN(c3ccc(F)cc3)CC2)c(=O)n(C)c1=O	3.87% (inactive)

SMILES	inhibition
Cc1ccc2oc(=O)c3cnn(CC(=O)N4CCN(c5ccccn5)CC4)c3c2c1	-3.03% (inactive)
CCOC(=O)c1sc(C)c2c1NC(C)(c1cccc3ccccc13)NC2=O (stereo not given)	30.4% (active)
COCCNC(=O)c1onc(CSc2cccc(C)c2)c1C(=O)O	-8.59% (inactive)
CC(C)c1ccc(-c2noc(C3CCCN(S(C)(=O)=O)C3)n2)cc1 (stereo not given)	-5.28% (inactive)
C=CCNC(=O)c1csc(-c2ccccc2)n1	-0.15% (inactive)
O=C(CSc1nnc(-c2ccccc2)o1)N1CCOCC1	7.42% (inactive)
Cc1ccc(-c2noc(CC(c3ccccc3)c3ccccc3)n2)cc1	3.45% (inactive)
Cc1ccc(Cl)cc1NC(=O)COC(=O)C1CCCCC1	-5.31% (inactive)
CCOc1ccccc1NC(=O)Nc1cc(OC)ccc1OC	14.3% (inactive)
O=C(COc1ccc(Cl)cc1)NCCSc1ccccc1	25.3% (inactive)
CCn1c(=O)cc(OCC(=O)NCCCN2CCN(c3cccc(Cl)c3)CC2)c2ccccc21	2.45% (inactive)
O=C(O)c1ccccc1NC(=S)NC(NC(=O)c1ccccc1[N+](=O)[O-])C(Cl)(Cl)Cl (stereo not given)	21.6% (inactive)
COC(=O)Cc1cc(=O)oc2c(C)c(O)ccc12	7.59% (inactive)
CCOC(=O)C(=O)Nc1nc(-c2ccccc2)c(CC)s1	-2.8% (inactive)
O=C(NCCc1ccccn1)c1ccc(COc2ccccc2)o1	-1.77% (inactive)
CC1CCN(CC(=O)c2c[nH]c3ccccc23)CC1	6.25% (inactive)
COc1ccccc1NC(=O)[C@H](COCc1ccccc1)NC(=O)OC(C)(C)C	5.88% (inactive)
O=C(O)c1ccccc1-c1ccccc1C(=O)Nc1cccc2ccccc12	9.42% (inactive)
O=C(O)/C=C/C(=O)Nc1ccc(F)cc1F	11.5% (inactive)
CCC(C)NC(=O)CCCc1ccccc1 (stereo not given)	28.4% (inactive)
CSc1nc2ccccc2cc1/C=C(\C#N)c1ccc(Cl)cc1Cl	24.2% (inactive)
Cc1ccc2nc(/C(C#N)=C\c3ccc(OC(=O)c4cccs4)cc3)[nH]c2c1	-11.1% (inactive)
COc1ccccc1N1CCN(CCCCOc2ccc(F)cc2)CC1	-0.55% (inactive)
Cc1nnc(SCC(=O)N2CCN(c3ccccc3)CC2)n1-c1ccccc1	2.49% (inactive)

SMILES	inhibition
CCCc1cc(-c2n[nH]c(=S)n2Cc2ccccc2)cs1	37.9% (active)
O=C(CSc1nnnn1-c1ccc2c(c1)CCC2)Nc1ccc2c(c1)OCCO2	39.2% (active)
Fc1ccc(-n2c(Cc3ccccc3)nnc2SCc2nc(-c3ccc(Cl)cc3)no2)cc1	46.4% (active)
NC(=O)C1CCN(C(=O)c2ccc(-c3ccccc3)cc2)CC1	6.88% (inactive)
CCOc1cc2[nH]c(=S)n(CCN3CCCCC3C)c(=O)c2cc1OCC (stereo not given)	-3.72% (inactive)
O=C(Nc1sc2c(c1-c1nc3ccccc3[nH]1)CCCC2)C1CC1	3.43% (inactive)
Cn1c2c(c(=O)n(C)c1=O)[C@@H]1c3c(ccc4ccccc34)OC[C@@H]1CO2	3.76% (inactive)
Cc1noc(C)c1COC(=O)c1cc2ccccc2cc1O	19.3% (inactive)
O=C(CSc1nnc(-c2ccco2)n1Cc1ccccc1)NC(=O)NCc1ccco1	-1.05% (inactive)
CCC(c1nnnn1Cc1ccco1)N(CCc1ccccc1)Cc1cc2cccc(C)c2[nH]c1=O (stereo not given)	52.5% (active)
Cn1c(SCc2nc3ccccc3s2)nnc1-c1ccc2c(c1)OCO2	33.8% (active)
COc1ccc(-c2nnc(SCC(=O)NC3CCCCC3)o2)cc1OC	-2.95% (inactive)
CCCCN=C1N/C(=C\c2ccco2)C(=O)N1c1ccccc1	13.4% (inactive)
Cc1c(NC(=O)/C=C/C(=O)O)cccc1[N+](=O)[O-]	6.96% (inactive)
COc1ccc(C(=O)CN(C(=O)c2ccc(Cl)cc2)N2C(=O)c3ccccc3C2=O)cc1	-4.1% (inactive)
Cc1cccc(N2CCN(C(=O)c3cnn4c(C(F)F)cc(-c5ccccc5)nc34)CC2)c1C	61.4% (active)
COCc1cc(C)nc2sc3c(=O)n(-c4cccc5ccccc45)nnc3c12	21.1% (inactive)
Cc1cc(-c2ccc(/C=N/n3cnnc3)o2)c([N+](=O)[O-])cc1C	39.1% (active)
COc1ccc(C)cc1NC(=O)c1[nH]c(C)c(C(C)=O)c1C	55% (active)
CC(C)C(c1nnnn1C1CCCC1)N1CCN(c2ccccc2F)CC1 (stereo not given)	42.7% (active)
Cc1ccc(N2C(=O)CC(Sc3ncn[nH]3)C2=O)cc1 (stereo not given)	-0.63% (inactive)
CON(C)S(=O)(=O)c1ccc2c(c1)NC(=O)C1CCCN21 (stereo not given)	-2.22% (inactive)
CC(C)c1ccc(N2CCN(C(=O)c3ccccc3NC(=O)/C=C(\C(=O)O)c3ccccc3)CC2)cc1	11.3% (inactive)
O=C1c2ccccc2C2=Nc3ccccc3SC(c3ccccc3F)C12 (stereo not given)	95.4% (active)

SMILES	inhibition
Cc1ccc(Oc2ccc3c(c2)C(=O)N(c2cccc4cccnc24)C3=O)cc1	9.43% (inactive)
CCCSc1nsc(N)n1	3.53% (inactive)
CCc1ccc(CNC(=O)CCc2nc(-c3cccs3)no2)cc1	7.1% (inactive)
CCNCc1cc2cc(C)ccc2[nH]c1=O	-2.22% (inactive)
Cc1cccc(C(=O)Nc2ccccc2-c2nnn(CC(=O)Nc3ccc4c(c3)OCCO4)n2)c1	6.95% (inactive)
COc1ccc(OCC(=O)NCCc2ccc(S(N)(=O)=O)cc2)cc1	-0.6% (inactive)
Cc1ccc(-c2nnc(-n3nnc4ccccc43)c3ccccc23)cc1	12% (inactive)
CCOC(=O)N1CCN(C(=O)c2cc3c(-c4ccc(Cl)cc4)nn(C)c3s2)CC1	22.3% (inactive)
Cc1nc2ccccc2c2oc(C(=O)NCC3CCCO3)cc12 (stereo not given)	5.49% (inactive)
O=C(O)C1C2C=CC(C2)C1C(=O)N1CCN(CCO)CC1 (stereo not given)	7.62% (inactive)
COc1ccc(C(=S)Nc2ccccc2)cc1	-2.5% (inactive)
COc1ccc2[nH]cc(/C=C(/C#N)S(=O)(=O)c3ccccc3)c2c1	36.8% (active)
CC(C)CCn1c(CN(C)Cc2ccccc2)nc2c1c(=O)n(C)c(=O)n2C	9.18% (inactive)
Cc1nnc(NC(=O)Cn2c(=O)sc3ccccc32)s1	-3.03% (inactive)
CCOC(=O)c1ccc(NC(=O)CSc2nnc(COc3ccccc3OC)n2C)cc1	12.5% (inactive)
CC1CN(c2nc(-c3ccccc3)nnc2-c2ccccc2)CC(C)O1 (stereo not given)	31.6% (active)
CSCc1cc(N2CCOCC2)nc(SCc2ccc(Cl)cc2Cl)n1	7.94% (inactive)
Cc1cc([N+](=O)[O-])c(N2CCC[C@@H]2C(=O)O)c([N+](=O)[O-])c1	18.4% (inactive)
COc1ccc(-n2nnnc2SCC(=O)Nc2ccccc2)cc1	2.21% (inactive)
c1ccc2c(C[n+]3csc4ccccc43)cccc2c1	9.79% (inactive)
O=C(NC1CCN(C(=S)NCc2ccco2)CC1)c1ccc(F)cc1	7.63% (inactive)
Cc1cc([N+](=O)[O-])c(-c2ccc(/C=N/n3cnnc3)o2)cc1Cl	19.7% (inactive)
Cc1cccc(C)c1-n1c(C)cc(/C=C2\C(=O)NN(c3ccccc3)C2=O)c1C	20.6% (inactive)
